Compounds with a hit are over-represented: about 2.3% of the library has one in this group of screens.
CHT block: inhibits the human high affinity choline transporter | CHT-expressing cells, membrane potential dye, choline response; hits give low values | Q9GZV3 | B-score at 10 µM | AID 488975 | hit rate 0.86% among 310,000;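 active = B-score over 3 SD under the library average, and starting fluorescence ratio not unusually high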;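 note: choline stimulus applied at its EC90 after an EC20 pre-addition; B-score computed on integrated fluorescence ratio after choline addition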
TMEM16A inh: mouse TMEM16A channel inhibition, primary screen. HEK293 TMEM16A/YFP iodide influx fluorescence, ionomycin. normalized B-score (activity score, 25-100; higher = stronger inhibition) at 10 µM. hit rate 1.2% among 310,000. Q8BHY3;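 active = ratio plate-corrected score three or more library SD toward inhibition, starting fluorescence score within five deviations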;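 note: score derived from kinetic fluorescence span divided by baseline fluorescence per well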
Target sequence (Q8BHY3 whole entry, looked up): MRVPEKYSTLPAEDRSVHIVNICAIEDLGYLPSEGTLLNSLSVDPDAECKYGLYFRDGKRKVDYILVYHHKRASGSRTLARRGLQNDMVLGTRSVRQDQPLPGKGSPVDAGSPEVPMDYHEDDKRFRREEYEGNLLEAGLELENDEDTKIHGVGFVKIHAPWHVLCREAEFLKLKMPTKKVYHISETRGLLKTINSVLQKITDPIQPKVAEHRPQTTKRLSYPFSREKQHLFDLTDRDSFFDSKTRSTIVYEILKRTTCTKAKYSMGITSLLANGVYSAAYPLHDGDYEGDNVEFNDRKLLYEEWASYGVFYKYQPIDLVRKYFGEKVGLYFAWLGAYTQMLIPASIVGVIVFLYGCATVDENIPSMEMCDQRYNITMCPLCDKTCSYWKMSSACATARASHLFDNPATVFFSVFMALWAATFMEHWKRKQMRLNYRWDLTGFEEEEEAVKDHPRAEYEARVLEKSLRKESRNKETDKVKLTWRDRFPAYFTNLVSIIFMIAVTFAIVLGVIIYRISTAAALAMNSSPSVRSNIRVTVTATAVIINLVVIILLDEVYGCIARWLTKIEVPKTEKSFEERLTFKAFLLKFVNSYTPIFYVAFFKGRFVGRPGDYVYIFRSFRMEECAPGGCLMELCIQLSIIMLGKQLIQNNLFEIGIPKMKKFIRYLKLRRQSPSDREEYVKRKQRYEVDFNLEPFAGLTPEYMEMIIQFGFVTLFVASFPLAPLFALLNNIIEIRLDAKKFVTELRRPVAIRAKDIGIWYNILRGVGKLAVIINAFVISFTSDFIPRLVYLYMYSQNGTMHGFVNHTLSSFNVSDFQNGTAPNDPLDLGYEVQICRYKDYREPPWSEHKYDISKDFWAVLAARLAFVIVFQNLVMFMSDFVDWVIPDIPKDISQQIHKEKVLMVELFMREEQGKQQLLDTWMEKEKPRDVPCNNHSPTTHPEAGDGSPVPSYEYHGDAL
TMEM16A act: activators or potentiators of mouse TMEM16A chloride channel. hit rate 0.3% among 340,000. B-score at 10 µM. Q8BHY3. HEK293 TMEM16A/YFP-H148Q/I152L, iodide quench fluorescence; hits give low values;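 active = fluorescence-ratio B-score plate-corrected deviation score at least 3 library SD below zero, with starting fluorescence score within 5 deviations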;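 note: channel opened by trigger with iodide after compound preincubation; score built on the fluorescence ratio of max minus min over baseline; more negative score means more quench and so TMEM16A activation or potentiation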
CHT PAM: allosterically activates the human high affinity choline transporter; Q9GZV3; CHT-expressing cells, membrane potential dye, choline EC20; hits give high values; LV-AA mutant CHT in HEK293 cells; B-score at 10 µM; hit rate 0.49% among 310,000; AID 488977;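 active = initial fluorescence not abnormally high and integrated response B-score, plate-corrected, over 3 SD above library mean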
* = called active by the depositor; i = inactive; / = not tested or not shown.

SMILES	CHT block	TMEM16A inh	TMEM16A act	CHT PAM
Cc1ccn2c(NC(=O)c3ccco3)c(-c3ccccc3)nc2c1	i	i	i	i
CN1Cc2cc(C(=O)c3cc(Cl)cc(CSc4ncccn4)c3O)cnc2NC1=O	i	i	/	7.01*
O=C(NCCCNc1ccc(C(F)(F)F)cc1[N+](=O)[O-])c1ccc(Cl)cc1	i	100*	i	i
Cc1cccc2c3c([nH]c12)CCN(C)C3	-5.84*	i	i	i
CCOC(=O)C1CCCN1C(=O)C1(NC(C)=O)CCCC1 (centres undefined)	/	/	i	/
O=C(Nc1ccccc1)Nc1ccc(F)c([N+](=O)[O-])c1	i	25*	i	i
O=C(O)CSc1ncnc2sc(-c3ccccc3)cc12	i	i	i	i
O=C(O)CCn1c(SCc2ccccc2)nc2ccccc21	i	i	i	i
CC(C)c1cc(-c2cc(C(=O)NCc3ccccc3)on2)nc(NCC2CC2)n1	i	100*	-6.57*	i
O=C(c1ccc(CSc2nc3ccncc3[nH]2)cc1)N1CCN(c2cccc(Cl)c2)CC1	i	100*	i	i
O=C(Nc1ccccc1Cl)c1ccc(COc2ccc3c(c2)CCC3)cc1	i	i	-7.43*	i
O=C(NCCCCc1ccccc1)c1cccc([N+](=O)[O-])c1	i	i	i	i
CC[C@H](C)/C=C/C1=CC2=C(Cl)C(=O)[C@@]3(C)OC(=O)C(C(=O)[C@H](C)[C@@H](C)O)=C3C2=CO1	i	25*	i	i
COc1ccc(NS(=O)(=O)c2ccc(S(=O)(=O)N3CCCC3)cc2)cc1Cl	i	i	i	i
O=C(O)CNC(=O)c1ccc(NC(=O)/C(=C/c2ccccc2)NC(=O)c2ccccc2Br)cc1	i	i	i	i
COc1ccc(-c2csc(NC(=O)c3ccc(OCC(=O)N4CCOCC4)c(OC)c3)n2)cc1	i	100*	i	i
O=C(COC(=O)C1CCCN1C(=O)c1cccs1)Nc1ccc2c(c1)OCO2 (centres undefined)	i	i	-20.4*	i
N#Cc1c(NC(=O)c2ccccc2Cl)n(Cc2ccccc2)c2nc3ccccc3nc12	i	100*	i	i
CC1CCCCC1NC(=O)CCn1c(=O)sc2ccccc21 (centres undefined)	i	i	i	i
O=C(Nc1ccc(C(O)(C(F)(F)F)C(F)(F)F)cc1)c1ccc(Cl)c([N+](=O)[O-])c1	i	100*	i	i
CC(C)c1ccccc1NC(=O)CC1(CC(=O)O)CCCC1	i	i	i	i
Cn1c(=O)c(=O)n(C)c2cc(N3CCOCC3)c(NS(=O)(=O)c3ccc([N+](=O)[O-])cc3)cc21	i	i	i	i
Cc1c(C(=O)NCCN2CCCC(O)C2)oc2c(F)cccc12 (centres undefined)	i	i	i	i
O=C(NCc1ccccc1)c1ccc(C2SCC(=O)N2Cc2ccccc2)cc1 (centres undefined)	i	i	i	i
Cc1c(O)ccc(C(=O)COc2ccc(F)cc2)c1O	i	i	i	i
SMILES	CHT block	TMEM16A inh	TMEM16A act	CHT PAM
COCCn1c(SCC(=O)/C=C2\N(C)c3ccccc3C2(C)C)nnc1-c1ccncc1	i	i	i	i
CC(=O)c1cn(CC(=O)NCC2CCCO2)c2ccccc12 (centres undefined)	i	i	-4.77*	i
COc1ccccc1NS(=O)(=O)c1ccc(C)c(C(=O)NC2CCN(Cc3ccccc3)CC2)c1	/	/	i	/
C=CCn1c(=O)c(C#N)cc2c(=O)n3ccccc3nc21	i	i	i	7.25*
N#Cc1ccc(Oc2cccc3cccnc23)c([N+](=O)[O-])c1	i	i	-5.76*	i
O=C(CSc1nnc(SCc2ccc(Cl)cc2)s1)c1ccc2c(c1)OCO2	i	i	i	i
Cn1nnc2cc(C(=O)NC3CC3)ccc21	i	i	-29.4*	i
CCOc1ccc(NC(=O)CN(C)C(=O)CC(NC(=O)c2ccccc2)c2ccccc2)cc1OCC (centres undefined)	i	i	-4.95*	i
C=CCNC(=S)NN=C1CCCCCCC1	i	i	i	i
O=C1/C(=C/c2ccco2)CCc2ccccc21	i	i	i	i
N#Cc1nc(Cc2cccc3ccccc23)oc1N1CCCCC1	i	100*	-23*	i
COC(=O)C1=CN(Cc2ccccc2)C=C(C(=O)OC)C1c1ccc(O)c(OC)c1	i	i	i	i
CCc1ccccc1OCc1nnc(N)s1	i	25*	i	i
Cc1sc(NC(=O)CN2CCOCC2)nc1-c1ccc2c(c1)CCN2S(=O)(=O)c1ccccc1	i	25*	i	i
COc1ccc(-c2n(CC(=O)OC3CC(C)CCC3C(C)C)c3ccccc3[n+]2C)cc1 (centres undefined)	/	/	-6.14*	/
COc1cccc(CN(C)C(=O)CNC(=O)c2ccc(-c3ccccc3)cc2)c1OC	i	100*	i	i
COc1cccc2cc(C(=O)NCc3ccco3)c(=Nc3ccc(C(=O)O)cc3)oc12	i	i	i	i
CC(C)C[C@@]12C(=O)N(c3cccc(Br)c3)C(=O)N1[C@H](c1ccc(F)cc1)[C@@H]1C(=O)N(C3CCCCC3)C(=O)[C@@H]12	i	i	-7.61*	i
O=C(NCCCO)C(=O)NCc1ccncc1	i	i	i	i
O=S(=O)(NC1CCCCC1N1CCN(c2ccc(F)cc2)CC1)c1ccc(Cl)cc1 (centres undefined)	i	i	-34.3*	i
O=C1/C(=N\S(=O)(=O)c2cccs2)C([n+]2ccccc2)=C([O-])c2ccccc21	i	i	-10.5*	i
Cn1c2ccccc2c(=O)c2c(=O)n(Cc3ccco3)c(-c3ccc(C(C)(C)C)cc3)nc21	i	i	/	i
CCC1CCc2c(sc3nc(SCC(=O)NCc4ccco4)n(-c4ccccc4)c(=O)c23)C1 (centres undefined)	i	i	i	i
O=C1CCC(=O)N1c1nc2nc(-c3ccccc3)cc(=O)n2[nH]1	i	i	-23.5*	i
O=C(Nc1ncc([N+](=O)[O-])s1)c1ccccc1Br	i	100*	i	i
CC(C)Nc1nc(Cl)nc(N(C#N)CN2C(=O)c3ccccc3S2(=O)=O)n1	i	i	i	i
CCCCNS(=O)(=O)c1ccc2nc(SCC(N)=O)[nH]c2c1	i	i	i	i
CCOc1ccccc1NC(=O)CN1CCN(C(=O)C2CCCO2)CC1 (centres undefined)	i	i	i	i
CC1CC(C)CN(S(=O)(=O)c2ccc(C(=O)Nc3nnc(-c4cccs4)o3)cc2)C1 (centres undefined)	i	i	i	i
CC(=O)Nc1ccc2cc3ccc(NC(C)=O)cc3nc2c1	i	i	-9.81*	i
